Screening results from PubChem BioAssay.
L3MBTL1 block: qHTS Assay for the Inhibitors of L3MBTL1; AlphaScreen L3MBTL1–H3K9me1 peptide binding; Potency, µM (doses to about 57.1 µM), hits mostly inhibitors; 230,000 compounds, 0.66% hits; note: nearly all actives have a fitted effect of over 60% in size
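First, the protein-peptide complex forms for 30 min at room temperature (L3MBTL1 50 nM, biotinylated H3K9me1 peptide 75 nM). Next, compounds are pin-transferred and incubated 30 min. Finally, AlphaScreen beads are added and read after 30 min.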
BLM helicase inh: qHTS Assay for Inhibitors of Bloom's syndrome helicase (BLM); RecQ-like DNA helicase BLM (Homo sapiens), P54132; recombinant BLM DNA unwinding, fluorescence dequenching; Potency, µM (series often up to 56.1 µM), actives largely listed as inhibitors; 350,000 compounds, 0.2% hits; note: nearly all actives have a fitted effect of over 35% in size
RECQ1 inh: qHTS Assay for Inhibitors of RecQ-Like Dna Helicase 1 (RECQ1) | ATP-dependent DNA helicase Q1 (Homo sapiens), P46063 | RECQ1 DNA unwinding, red fluorescence kinetic read | Potency, µM (highest dose often 57.3 µM), hits mostly inhibitors | 240,000 compounds, 0.54% hits | AID 2549, 2010; note: nearly all actives have a fitted effect of over 30% in size
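RECQ1T1 50 nM; forked duplex (20 bp + 30-nt ss tails) 200 nM, ATP 2 mM final; pH 8.0, 2 mM MgCl2, 2.5 ug/ml poly(dI-dC); 15 min compound preincubation; discontinuous kinetic read over 2 h at RT.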
APE1 inh: qHTS Assay for Inhibitors of the Human Apurinic/apyrimidinic Endonuclease 1 (APE1); recombinant APE1, TAMRA/BHQ-2 abasic DNA cleavage fluorescence; Potency, µM (series often up to 65.8 µM), actives largely listed as inhibitors; 350,000 compounds, 0.35% hits; AID 2517, 2012; note: nearly all actives have a fitted effect of over 55% in size
Target sequence (P27695 whole entry, looked up): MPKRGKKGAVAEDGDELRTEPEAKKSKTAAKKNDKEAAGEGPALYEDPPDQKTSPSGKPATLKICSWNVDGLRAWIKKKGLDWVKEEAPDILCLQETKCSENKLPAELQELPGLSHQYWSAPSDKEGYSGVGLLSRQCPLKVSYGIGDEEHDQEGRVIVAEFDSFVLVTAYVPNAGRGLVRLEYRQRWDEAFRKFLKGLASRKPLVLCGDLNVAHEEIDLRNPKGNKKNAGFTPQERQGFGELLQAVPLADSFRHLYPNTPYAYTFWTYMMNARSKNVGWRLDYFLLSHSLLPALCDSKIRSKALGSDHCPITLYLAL
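Quantitative HTS: incision of a TAMRA/BHQ-2 double-stranded substrate bearing a tetrahydrofuran abasic site by 0.75 nM APE1 raises fluorescence. Substrate 50 nM final, added after 15 min compound preincubation at room temperature; progress as third-minus-first kinetic read difference.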
KDM4E inh: qHTS Assay for Inhibitors of Human Jumonji Domain Containing 2E (JMJD2E). Potency, µM (titrated, usually from 57.1 µM), usual class: inhibitors. 230,000 compounds, 1.6% hits. AID 2147, 2009. JMJD2E catalytic domain, FDH-coupled NADH fluorescence (FDH is formaldehyde dehydrogenase). Lysine-specific demethylase 4E (Homo sapiens), B2RXH2; active = well fitted inhibition curve with a large enough effect, not every such curve was filed as active; inconclusive = small, poorly fitted or top-dose-only effect, or another doubt; inactive = no such curve, though single readings can be large or run the other way; note: nearly all actives have a fitted effect of over 50% in size
Target sequence (B2RXH2 1-337 limits assumed): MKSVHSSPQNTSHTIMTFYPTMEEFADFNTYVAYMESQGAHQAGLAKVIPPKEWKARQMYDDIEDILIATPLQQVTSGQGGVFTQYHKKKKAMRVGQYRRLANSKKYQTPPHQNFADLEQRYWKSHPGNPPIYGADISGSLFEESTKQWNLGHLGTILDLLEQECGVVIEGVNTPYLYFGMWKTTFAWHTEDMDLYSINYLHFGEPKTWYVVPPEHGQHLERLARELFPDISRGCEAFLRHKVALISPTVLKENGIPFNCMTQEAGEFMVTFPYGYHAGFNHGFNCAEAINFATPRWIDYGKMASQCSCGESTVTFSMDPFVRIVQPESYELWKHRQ
A number is an active result; . = inactive; ? = inconclusive; / = no result shown; ! = not confirmed by another sample; [ ] = dose if it differs, or a comment. Only a selection was taken, and hits are over-represented in it overall. Unless noted, calls come from the whole dose curve; as a rule, active = well fitted curve in the direction sought with a large enough effect; inconclusive = small, poorly fitted or top-dose-only effect, or another doubt; inactive = no such curve, though single readings can be large; an effect the other way counts as inactive or inconclusive.

SMILES	L3MBTL1 block	BLM helicase inh	RECQ1 inh	APE1 inh	KDM4E inh
Cc1ccc(NS(=O)(=O)c2c(C)[nH]c(=O)[nH]c2=O)c(Br)c1	/	.	/	.	/
Clc1ccc(-c2cnnc(-c3ccccn3)n2)cc1	3.2µM	/	/	.	/
C=C(C)C1CCC2(C(=O)O)CCC3(C)C(CCC4C5(C)C(C=O)C(O)C(C)(C)C5CCC43C)C12 (centres undefined)	/	.	.	?	.
COc1cccc(C2=Nn3c(nnc3-c3ccccc3OC)SC2)c1	/	.	.	.	/
CCOC(=O)c1ccc(NC(=S)N(CCCN2CCCC2)Cc2ccco2)cc1	35µM	.	.	.	.
Cc1onc(-c2ccccc2)c1C(=O)NC(=S)NNC(=O)c1cc(-c2ccc(F)cc2)n[nH]1	/	.	.	.	13µM
CN(C)c1ccc(NC(=O)CN2CCC(N3CCCCC3)CC2)cc1	/	.	.	.	32µM
COC(=O)NCC(c1ccco1)N1CCN(c2ccc(F)cc2)CC1 (centres undefined)	.	.	.	.	.
O=c1cc(-c2ccccc2)oc2cc(O)cc(O)c12	/	.	.	.	?
COc1cc(C(CC(=O)N2CCCC2)c2c(OC)cc(OC)c3c(-c4ccccc4)cc(=O)oc23)cc(OC)c1OC (centres undefined)	/	.	18µM	?	.
C=C(NC(=O)C(=C)NC(=O)c1csc(C2=N[C@@H]3c4csc(n4)[C@@H]4NC(=O)c5csc(n5)[C@@H]([C@](C)(O)[C@H](C)O)NC(=O)[C@@H]5CSC(=N5)/C(=C/C)NC(=O)[C@@H]([C@H](C)O)NC(=O)c5csc(n5)[C@]3(CC2)NC(=O)[C@@H](C)NC(=O)C(=C)NC(=O)[C@@H](C)NC(=O)[C@@H]([C@@H](C)CC)N[C@H]2C=Cc3c([C@H](C)O)cc(nc3[C@@H]2O)C(=O)O[C@H]4C)n1)C(N)=O	/	.	.	/	.
O=C1CNC(=S)N1CCOc1ccccc1	.	.	.	.	.
C/C(=N\OCc1nc2ccccc2c(=O)n1/N=C/c1cc(C)cc([N+](=O)[O-])c1O)c1ccccc1	?	.	?	.	14µM
CCOc1cccc(C=NNc2ccc(S(=O)(=O)Nc3ccccc3C(=O)O)cc2[N+](=O)[O-])c1O	?	/	/	.	/
CCn1c(C)nc2cc(C(=O)NN=C(C)c3ccc(C#N)cc3)ccc21	.	/	/	.	/
Cc1cc(NS(=O)(=O)c2ccc(NC(=O)Cc3cccs3)cc2)no1	?	.	.	.	.
O=C(N/N=C/c1cc(Br)ccc1O)c1ccncc1	32µM	.	.	.	28µM
NS(=O)(=O)c1ccc(NC(=O)CN2CCN(S(=O)(=O)c3cccs3)CC2)cc1	.	/	/	.	/
CCOC(=O)c1noc2nc(C)n(CC(=O)Nc3ccccc3F)c(=O)c12	/	.	/	/	/
CCOC(=O)Cn1c(=O)n(Cc2ccc(C)cc2)c(=O)c2cccnc21	/	.	/	.	/
CC(=C1C(=O)c2ccccc2C1=O)N1CCN(C/C=C/c2ccccc2)CC1	/	.	.	.	.
O=C1NCC(O)=C1C=Nc1ccccc1O	.	.	.	.	18µM
CCCCCc1cc(=O)oc2c(C(CCN3CCCCC3)c3ccc(OC)cc3)c(OC)cc(OC)c12 (centres undefined)	/	.	.	.	?
CCOC(=O)CCCNS(=O)(=O)c1c(C)ccc2nsnc12	.	.	.	.	.
COC(=O)CCC(=O)OC1(C)C(=O)C=C2C=C(C3CC3)N(Cc3ccccc3)C=C2C1=O (centres undefined)	/	.[12.4 µM]	?	.[12.4 µM]	14µM!
SMILES	L3MBTL1 block	BLM helicase inh	RECQ1 inh	APE1 inh	KDM4E inh
COCCOC(=O)C1=C(C)Nc2cc(=O)[nH]c(=O)n2C1c1cccc([N+](=O)[O-])c1 (centres undefined)	.	.	.	.	.
CCc1cc(=O)oc2cc(C)c(CN3CCCC(C)C3)c(O)c12 (centres undefined)	11µM	?	7.1µM	14µM	?
CCC1(c2ccc(F)cc2)NC(=O)N(CC(=O)N2CCN(S(=O)(=O)c3ccc(Cl)cc3)CC2)C1=O (centres undefined)	.	/	/	.	/
O=C1c2ccccc2C(=O)c2c1cccc2N1CCCC1	8.9µM	.	.	.	.
Oc1ccc(N2CCN(c3ncnc4sc(-c5ccccc5)cc34)CC2)cc1	?	.	.	.	16µM
CN1CCN(C2CCN(Cc3ccc(O)c4ncccc34)CC2)CC1	14µM	/	/	.	/
Oc1cc(Nc2ccncc2)cc2cccnc12	22µM	/	/	.	/
CCNC(=O)N(CC)C[C@H]1N[C@@](Cc2ccccc2)(C(=O)OC)[C@H]2C(=O)N(C)C(=O)[C@@H]12	.	/	/	.	/
CCCc1cc(=O)n(-c2nc3ccccc3s2)[nH]1	.	.	.	.	?
Nc1ccccc1N=c1ssnc1Cl	/	.	.	.	?
CN(C)S(=O)(=O)c1cccc(NC(=S)N/N=C/c2cccc(O)c2)c1	.	.	.	.	.
Cc1ccc2nc(-c3ccccc3)cn2c1	.	.	.	.	?
CC(C)(C)C(=O)c1sc2nc(-c3cccs3)cc(C(F)(F)F)c2c1N	.	.	.	.	6.3µM
CC(C)NC(=O)CC(=O)N/N=C/c1cccs1	.	18µM	.	.	?
COc1cc(/C=N/NC(=O)c2ccc(CN3C(=O)c4cccc5cccc3c45)cc2)cc(OC)c1O	/	.	.	.	22µM
COc1cc(OC)cc(C(=O)N(Cc2cc3cc(C)ccc3[nH]c2=O)C(C)C)c1	.	.	.	.	.
COc1ccc(C(NC(=O)C(C)C)c2ccc3cccnc3c2O)cc1 (centres undefined)	/	.	.	.	28µM
CCOc1cccc(/C=N/NC(=O)c2cc(-c3cccn3C)n[nH]2)c1O	.	.	.	.	31.6µM
O=C(COC(=O)/C=C/c1cccc(F)c1)NC1CCCC1	.	/	/	.	/
Cc1[nH]c2ccccc2c1/C=C/c1cc[n+](C)cc1	.	.	.	.	.
O=c1[nH]c2ccc(NC(=S)Nc3ccccc3)cc2[nH]1	/	.	.	.	.
Cc1ccc(C2/C(=C(/O)c3ccccc3)C(=O)C(=O)N2CCN2CCOCC2)o1 (centres undefined)	.	.	.	.	.
COc1ccc(C(CC(=O)N2CCOCC2)c2c(OC)cc(OC)c3c(-c4ccccc4)cc(=O)oc23)cc1 (centres undefined)	/	22µM!	.	32µM!	.
O=C1NC(=S)S/C1=C\c1ccc(SCc2ccccc2)o1	28µM	.	?	?	.
Cc1sc2ncnc(N/N=C/c3ccccc3O)c2c1C	?	.	.	.	25µM
COc1cc(O)c(C(C)=O)c(OC)c1	/	.	.	.	.
